High-throughput results (PubChem BioAssay)
Only some compounds are listed: those with a hit (about 3% of all), similar ones and a draw of the others.
SENP6 inh – blocks the human protease SENP6 | hit rate 1.8% among 330,000 | AID 2599 | Q9GZR1 | inhibition, % at 10 µM | Recombinant SENP6 catalytic domain, aminoluciferin luminescence;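 active = inhibition above about 50% at the single tested dose, limit read from the data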;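 note: plate controls were DMSO wells with enzyme for no effect and DMSO wells lacking enzyme for full effect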
SENP8 block-1 – blocks human SENP8 cleavage of Nedd8 substrate | inhibition, % at 20 µM | hit rate 0.64% among 360,000 | recombinant SENP8, Nedd8 substrate fluorescence | Q96LD8; in the data active = inhibition mostly above about 40%, no sharp cut-off; inactive = mostly below about 27%
Target sequence (Q96LD8 whole entry, looked up): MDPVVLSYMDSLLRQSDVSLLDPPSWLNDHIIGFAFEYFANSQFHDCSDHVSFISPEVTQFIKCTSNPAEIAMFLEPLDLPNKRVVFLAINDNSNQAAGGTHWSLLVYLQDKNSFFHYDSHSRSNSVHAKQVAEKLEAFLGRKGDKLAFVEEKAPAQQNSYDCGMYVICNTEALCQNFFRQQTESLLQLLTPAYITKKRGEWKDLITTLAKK
TRAIL sens C8 – caspase-8 TRAIL sensitization. hit rate 1% among 360,000. inhibition (viability loss, TRAIL sensitization), % at 10 µM. NB7+C8 cells + TRAIL, ATPlite viability luminescence;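 active = compounds causing at least 50% loss of cell viability in the single-dose screen, relative to plate controls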
SENP7 inh – blocks the human protease SENP7; recombinant SENP7, Z-RLRGG-aminoluciferin luminescence, 40 min; inhibition, % at 5 µM; hit rate 1.5% among 330,000; AID 434973;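 active = inhibition above about 50% at the single test dose, limit read from the data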;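 note: plate controls were DMSO with enzyme for no effect and no enzyme buffer wells for full effect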
Target sequence (Q9BQF6 706-1050 limits assumed): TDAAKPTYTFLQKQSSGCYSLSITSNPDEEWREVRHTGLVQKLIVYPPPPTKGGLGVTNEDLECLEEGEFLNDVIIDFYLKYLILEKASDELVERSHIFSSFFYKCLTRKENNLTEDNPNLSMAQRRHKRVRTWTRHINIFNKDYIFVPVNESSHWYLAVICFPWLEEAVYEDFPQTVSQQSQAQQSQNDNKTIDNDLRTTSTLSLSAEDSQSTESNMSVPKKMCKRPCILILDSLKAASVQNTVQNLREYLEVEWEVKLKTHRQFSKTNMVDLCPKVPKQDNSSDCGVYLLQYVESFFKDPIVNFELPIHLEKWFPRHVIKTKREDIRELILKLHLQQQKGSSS
PPC-1+TRAIL kill – compounds killing PPC-1 cancer cells with TRAIL present (potentiator screen, no TRAIL-free arm); PPC-1 cells + TRAIL, ATPLite viability luminescence; cell killing (% activity), % at 4 µM or 5 µM; hit rate 0.41% among 220,000;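 active = cell killing above 50% in the first pass at 4 µM, then a duplicate retest at 5 µM averaging 50% or more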;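 note: plate controls were cells with TRAIL plus DMSO for no effect and medium-only wells lacking cells for full effect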
SENP8 block-2 – blocks the human protease SENP8; inhibition, % at 10 µM; Q96LD8; hit rate 1.2% among 330,000; purified SENP8, Z-RLRGG-aminoluciferin cleavage, luminescence; in the data active = inhibition above about 50%
Active calls of the source: *; i = inactive; · = no result given.

SMILES	SENP6 inh	SENP8 block-1	TRAIL sens C8	SENP7 inh	PPC-1+TRAIL kill	SENP8 block-2
Cc1ccc(C(=O)Nc2cc(Cl)ccc2OC(=O)c2ccc(C)cc2)cc1	32	·	·	33	4	10
NC(CO)C(=O)NNCc1ccc(O)c(O)c1O (stereo unspecified)	9	45*	14	16	14	4
CC1CCN(C(=O)CN2C(=O)NC(C)(c3ccc4ccccc4c3)C2=O)CC1 (stereo unspecified)	-4	2	4	5	·	-3
CN1/C(=C\C(=O)C[n+]2ccc(C(=O)c3ccccc3)cc2)C(C)(C)c2ccccc21	-10	-2	55*	-7	21	-4
NC1=C(Br)C(=O)c2ncccc2C1=O	·	96*	95*	·	·	·
N=NC(=O)c1ccccc1Nc1c(O)[nH]c2ccccc12	·	2	91*	·	·	·
Cn1c(N/N=C/c2cc3ccccc3nc2Cl)nc2ccccc21	-8	-132	88*	0	2	-5
CCOC(=O)c1c(-c2cccs2)csc1NC(=O)c1ccncc1	1	-36	4	-4	-3	-3
CCOc1cccc(C(=O)Nc2ccc3[nH]ncc3c2)c1	-11	12	62*	-17	·	-10
O=C(Nc1nc2ccccc2s1)c1ccccc1[N+](=O)[O-]	20	4	4	-20	·	1
CC(C)(C)c1ccc(C2CC2C(=O)N/N=C\c2ccc[nH]2)cc1 (stereo unspecified)	-5	-1	65*	3	9	7
CN(CCCC1CCCC1)C(=O)CC1C(=O)NCCN1Cc1cccc(F)c1F (stereo unspecified)	-2	-44	2	12	·	-10
CC(=O)CSc1ccc(-c2nc3cc(C)c(C)cc3[nH]2)cn1	34	-421	78*	29	·	18
CCOC(=O)C1Nc2ccc(Br)cc2C2C=CCC12 (stereo unspecified)	-12	59*	6	-2	·	1
Cc1ccc(NC(=O)c2nc(S(=O)(=O)Cc3ccccc3C)ncc2Cl)cc1C	5	12	58*	-7	·	-1
CSC(=Nc1ccccc1)N=C(SCc1ccccc1)N(C)C	·	4	91*	·	·	·
COc1ccc(C(=O)Nc2ccc(Cl)cc2F)cc1S(=O)(=O)N1CCCC1	2	14	8	-5	·	1
c1ccc(COc2ncnc3c2ncn3CCCNCC(c2ccccc2)c2ccccc2)cc1	·	-6	63*	·	·	·
O=C(N/N=C/CCc1ccccc1)C1CCCCC1	1	14	-2	4	3	4
Clc1ccc(/C=N/Nc2nnc(-c3ncc[nH]3)c3ccccc23)cc1	-18	-235	54*	8	28	-2
CCc1nc2ccc(C(=O)NCc3ccccc3OC)cn2c1N(C)Cc1ccc(OC)cc1	·	-2	-1	·	·	·
Cc1ccccc1NC(=O)c1ccc2ccccc2c1	25	-2	4	32	·	4
Cc1ccc(S(=O)(=O)N(CC(=O)N(C(C)C)C(C)C)C(=O)N2CCN(C)CC2)cc1	5	8	-14	-1	·	0
O=C(NCC(c1ccccc1Cl)N1CCCC1)c1ccc(N2CCCC2=O)cc1 (stereo unspecified)	2	9	-20	5	·	-5
Cc1cc2nc3ccc(N(C)C)cc3nc2cc1N	51*	81*	52*	16	·	50
SMILES	SENP6 inh	SENP8 block-1	TRAIL sens C8	SENP7 inh	PPC-1+TRAIL kill	SENP8 block-2
COc1cccc(/C=N/NC(=O)c2ccc([N+](=O)[O-])cc2Cl)c1O	-7	4	55*	-1	12	-3
O=C(c1ccco1)N1CCCC(c2nc3c(nnn3Cc3ccc(F)cc3)c(=O)[nH]2)C1 (stereo unspecified)	-5	6	-7	-5	·	-9
Cc1cccc(/C=C2\CCC(C3CCCC3)C2=O)c1 (stereo unspecified)	33	11	8	7	8	4
CC(=O)Nc1ccc(NC2=CC(=O)c3ccccc3C2=O)cc1	13	-6	24	6	·	-4
O=C(Sc1cccc2cccnc12)c1ccc(F)cc1	-11	·	·	2	58*	-1
CCN1CC2([N+](=O)[O-])C=CC(=O)C([N+](=O)[O-])(C1)C2CC(=O)c1ccccc1 (stereo unspecified)	4	35	-11	10	8	-1
Nc1cc2sc(-c3ccc(C(=O)O)cc3)nc2cc1Cl	97*	-308	57*	100*	51*	98*
O=C(Nc1nc2ccccc2[nH]1)c1ccc([N+](=O)[O-])cc1	43	23	51*	85*	48	15
Cc1cc(NC(=O)CCN2C(=O)c3ccccc3C2=O)no1	11	34	-9	-5	17	1
CCCCn1c(N)c(N(CC)C(=O)C2=NN(c3ccccc3)C(=O)CC2)c(=O)[nH]c1=O	15	7	-18	8	·	-8
COc1ncccc1-c1nnn(-c2ccccc2Br)n1	15	-2	9	-2	·	14
Cc1ccc(NC(=O)CCC(=O)c2ccc(Cl)s2)nc1	-6	-63	0	7	·	2
COc1ccc2cc(C(C)C(=O)N3CCC(C(N)=O)CC3)ccc2c1 (stereo unspecified)	-28	-2	-2	-12	·	-8
CCc1ccccc1NC(=O)Nc1ccc2c(c1)OCO2	-12	8	3	82*	6	37
O=C(Cc1cccc(F)c1)Nc1ccc2c(c1)CCC2	-18	10	-5	-12	·	-11
CCCOc1ccc(-c2nc(N3CCN(C)CC3)c3ccccc3n2)cc1	4	-12	66*	8	·	5
CCOC(=O)C1=C(C)NC(C)=C(C(=O)OCC)C1C(=O)OCC(=O)N(C)Cc1ccccc1	-1	-390	8	-11	·	4
CCOC(=O)c1sc(NC(=O)c2cc(-c3ccccc3C)nc3ccccc23)c(C#N)c1C	-6	39	61*	1	22	4
CCCCOc1ccc(CCC(=O)N/N=C/c2ccco2)cc1	-8	2	-11	-6	-7	-9
O=C(N/N=C/c1ccncc1)c1cccc(S(=O)(=O)N2CCCC2)c1	-3	16	-4	2	·	5
COc1ccc2nc(C)cc(N/N=C/c3ccccc3)c2c1	-2	-388	53*	3	·	1
CCOC(=O)c1ccc(NC2=CC(=O)C(=O)c3ccccc32)cc1	32	82*	94*	9	-3	9
COc1ccc(-c2cc3ccccc3c(=O)o2)cc1	·	-440	53*	·	·	·
O=C(c1cc(-c2cccc(O)c2)on1)N1CCCCCC1	37	12	14	16	·	20
CCn1c(C)nc2cc(C(=O)NN=Cc3ccc([N+](=O)[O-])cc3)ccc21	-7	13	1	-8	·	-7
Cc1ccc(-n2nc3c(=O)n(CCCC(=O)NCCc4ccccc4C)nc(C)c3c2C)cc1	-4	4	16	9	·	-1
